Sfp PPTase inh – Sfp phosphopantetheinyl transferase inhibition; Q9F4F7; Biochemical Sfp PPTase activity, qHTS; Potency, µM, actives largely listed as inhibitors; hit rate 3.5% among 310,000; AID 1490;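 note: the enzyme is Sfp with the accession as filed and its product quenches rhodamine fluorescence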
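Step 1, compound plus 15 nM Sfp-PPTase, 15 min, room temperature. Step 2, add rhodamine-CoA (5 uM) and BHQ-2-YbbR (12.5 uM). Step 3, read 525/598 nm fluorescence at 0 and 30 min.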
G9a inh – blocks human histone lysine methyltransferase G9a; hit rate 8.8% among 350,000; AID 504332; Potency, µM (doses to about 102 µM), actives largely listed as inhibitors; Q96KQ7; G9a H3K9 monomethylation, AlphaScreen, 2 h; note: nearly all actives have a fitted effect of over 75% in size
Target sequence (Q96KQ7 913-1193 limits assumed): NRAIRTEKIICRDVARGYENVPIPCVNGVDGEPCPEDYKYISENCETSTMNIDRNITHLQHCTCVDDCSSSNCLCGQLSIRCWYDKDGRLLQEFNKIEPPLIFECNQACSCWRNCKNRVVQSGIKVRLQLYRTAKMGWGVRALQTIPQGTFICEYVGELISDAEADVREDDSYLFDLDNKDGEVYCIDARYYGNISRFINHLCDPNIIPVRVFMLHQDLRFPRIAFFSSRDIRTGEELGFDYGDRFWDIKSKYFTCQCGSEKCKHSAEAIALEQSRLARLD
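G9a (20 nM) preincubated 15 min RT with compounds, then 500 nM biotinylated H3K9 peptide and 20 uM SAM added; 2 h RT reaction. Monomethyl-H3K9 product detected by AlphaScreen with anti-H3K9me1 antibody, streptavidin donor and anti-rabbit IgG acceptor beads.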
BAZ2B block – blocks human BAZ2B; Q9UIF8; Potency, µM (doses to about 114 µM), actives largely listed as inhibitors; AlphaScreen BAZ2B-H3K14Ac peptide displacement; AID 504333; hit rate 4.4% among 360,000; note: nearly all actives have a fitted effect of over 60% in size
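In this displacement format the biotinylated H3(5-23) peptide acetylated at Lys14 serves as ligand at 50 nM, with BAZ2B at 50 nM in PBS pH 7.4 containing 0.01% Tween-20. Donor and acceptor beads are 10 ug/mL final.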
L3MBTL1 block – blocks human L3MBTL1; Q9Y468; AlphaScreen L3MBTL1–H3K9me1 peptide binding; Potency, µM (series often up to 57.1 µM), usual class: inhibitors; hit rate 0.66% among 230,000; note: nearly all actives have a fitted effect of over 60% in size
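L3MBTL1 (50 nM) pre-complexed 30 min with biotinylated H3(1-15)K9me1 peptide (75 nM), then compounds added for 30 min at room temperature; AlphaScreen streptavidin donor/nickel chelate acceptor beads (10 ug/mL final) read after 30 min dark incubation.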
HP1b chromo inh – HP1-beta chromodomain-methylated histone interaction inhibition. Potency, µM (titrated, usually from 114 µM), most hits filed as inhibitors. hit rate 0.56% among 390,000. AlphaScreen HP1-beta / biotin-H3K9me3 peptide binding; note: nearly all actives have a fitted effect of over 70% in size
Target sequence (P83916 whole entry, looked up): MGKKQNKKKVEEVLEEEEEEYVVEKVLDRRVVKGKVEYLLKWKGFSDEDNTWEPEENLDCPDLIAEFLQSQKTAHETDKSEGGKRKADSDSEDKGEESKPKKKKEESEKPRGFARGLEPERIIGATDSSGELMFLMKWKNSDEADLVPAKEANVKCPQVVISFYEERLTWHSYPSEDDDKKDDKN
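Compound inhibition of the preformed complex between 50 nM HP1-beta and 50 nM biotinylated H3K9me3 peptide was read by AlphaScreen. Buffer was PBS pH 7.4 with 0.01% Tween-20. Incubations ran 30 min at room temperature, with 10 ug/mL donor/acceptor beads.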
JMJD2A Tudor – inhibitors of human JMJD2A Tudor domain | Potency, µM (top dose mostly 114 µM), actives largely listed as inhibitors | AlphaScreen JMJD2A-Tudor / H3K4me3 peptide binding | AID 504339 | hit rate 4.4% among 390,000; note: nearly all actives have a fitted effect of over 50% in size
A number is an active result; i = inactive; ? = inconclusive; nt = no result shown; [ ] = remark or other dose. Most compounds without a hit are left out; they make up all but 12% or so of the library. Calls come from the whole dose curve; as a rule, active = well fitted curve in the direction sought with a large enough effect; inconclusive = small, poorly fitted or top-dose-only effect, or another doubt; inactive = no such curve, though single readings can be large; an effect the other way counts as inactive or inconclusive.

SMILES	Sfp PPTase inh	G9a inh	BAZ2B block	L3MBTL1 block	HP1b chromo inh	JMJD2A Tudor
O=C(O)Cc1c(C(=O)O)[nH]c2ccc(C(=O)O)cc12	i	50.1µM	?	nt	i	i
O=C(NNC(=O)c1c(O)c2ccccc2[nH]c1=O)c1ccccc1Br	i	i	i	nt	i	i
CCOC(=O)c1c(-c2ccc(C)o2)csc1NC(=O)CN1CCOCC1	45µM	50µM	?	nt	i	?
CC(=O)Nc1ccc(C2=NNC(=Nc3ccc(S(=O)(=O)N4CCOCC4)cc3)SC2)cc1	14µM	2.8µM	i	?	?	i
Oc1cc(CNCc2ccccc2)c(O)cc1CNCc1ccccc1	nt	nt	nt	nt	31.6µM	7.94µM
COc1cccc(NC(=S)Nc2cccnc2)c1	i	i	i	i	i	i
O=C(Nc1c(F)cc(F)cc1Br)c1ccco1	50µM	?	i	i	i	i
CCOc1ccc(C2C=C(c3ccc(C)cc3)Nc3ncnn32)cc1 (stereo unspecified)	i	28.2µM	i	i	nt	nt
CCOC(=O)c1ccc(NC(=O)CSc2ccc3ccccc3n2)cc1	nt	i	i	nt	i	i
O=C(NCc1ccccn1)C(=O)NCC1OCCN1S(=O)(=O)c1ccc(Cl)cc1 (stereo unspecified)	i	i	i	nt	i	i
COc1ccc2c(c1)-c1nc(/N=C/c3ccc(O)cc3)sc1CC2	i	?	50µM	i	i	?
S=c1[nH]nc(-c2ccco2)n1/N=C/c1ccc(Cl)c(Cl)c1	i	1.6µM	i	i	i	79µM
COc1ccc(OC)c(-n2c(-c3ccc(S(C)(=O)=O)cc3)cc(C=O)c2C)c1	i	?	?	i	i	i
O=C(NCc1ccccc1)/C(=C/c1ccco1)NC(=O)c1ccco1	i	35µM	i	nt	i	i
C#C[C@]1(O)CC[C@H]2C3CCC4=Cc5oncc5CC4(C)C3CCC21C (stereo partly specified)	nt	i[12.7 µM]	nt	nt	nt	nt
CCc1ccc(S(=O)(=O)Nc2ccc(O)c3ccccc23)cc1	i	i[2.33 µM]	?	nt	?	?
Fc1ccc(NC(=S)Nc2cccnc2)cc1Cl	28µM	nt	?	i	i	i
O=C1NC(=S)SC1=C1CCCC1	40µM	18µM	32µM	nt	i	?
Cc1[nH]c2ccccc2c1CN1CCN(c2ccccn2)CC1	i	?	i	i	i	i
Cn1cc(CN(CCCN2CCOCC2)C(=S)Nc2cccc(Cl)c2)c2ccccc21	i	79µM	?	i	i	?
Cc1nc(CC(=O)NNS(=O)(=O)c2ccc3ccccc3c2)cs1	i	i	i	i	i	i
COc1ccc(C)cc1NC(=O)c1cnc2n(c1=O)CCS2	i	i	i	i	i	i
CC1C/C(=N\NC(=O)c2cccnc2)CC(C)(C)C1 (stereo unspecified)	i	i	?	i	i	?
CCCCN(C(=O)c1ccc([N+](=O)[O-])o1)c1c(N)n(CC(C)C)c(=O)[nH]c1=O	nt	28µM	i	i	i	i
CC[N+]1(C)CCC(O)(/C=C/c2ccccc2)C(C(=O)/C=C/c2ccccc2)C1 (stereo unspecified)	nt	nt	nt	nt	70.8µM	39.8µM
SMILES	Sfp PPTase inh	G9a inh	BAZ2B block	L3MBTL1 block	HP1b chromo inh	JMJD2A Tudor
Cc1ccccc1OCC(=O)OCc1cc(=O)n2nc(-c3cccs3)sc2n1	nt	i	i	nt	i	i
O=C(ONc1ccc(N=NC(=O)c2ccccc2O)cc1)c1ccccc1	i	?	10µM	i	i	?
COC(=O)[C@@]1(Cc2ccc(OC)cc2)[C@H]2c3cc(C(=O)N(C)C)n(Cc4cc(C)n(C)n4)c3C[C@H]2CN1C(=O)c1ccccc1	i	nt	nt	nt	nt	nt
COc1cccc(Cn2cnc3c(NS(=O)(=O)c4cc(Cl)ccc4Cl)c(C)c(C)cc32)c1	i	8.9µM	i	i	i	i
CN(CC(=O)Nc1cccc(F)c1)C(=O)CNS(=O)(=O)c1ccc(N(C)C)c([N+](=O)[O-])c1	nt	50.1µM	70.8µM	i	i	?
Cc1cc(-c2ccccc2C(=O)O)on1	i	i	i	i	i	i
CC(=O)Cc1nsc(Nc2ccccc2)n1	i	79µM	i	nt	i	i
CS(=O)(=O)c1ccc2nc(NC(=O)CN3CCN(Cc4ccccc4)CC3)sc2c1	i	13µM	i	i	i	?
Cc1[nH]c(=S)c(C#N)c(C)c1C(=O)Nc1ccccc1	45µM	1.3µM	i	nt	?	8.9µM
O=C(CCCCCn1c(SCc2ccncc2)nc2ccccc2c1=O)NCc1ccco1	i	?	50.1µM	?	i	25.1µM
C=C(C)CSc1nc2sc3c(c2c(=O)n1C1CCCCC1)CCN(C)C3	i	nt	?	i	i	?
CC(=O)Nc1ccc(S(=O)(=O)N2CCN(Cc3ccncc3)CC2)cc1	i	?	i	i	i	i
COC(=O)C(CC(C)C)NS(=O)(=O)c1ccccc1Br (stereo unspecified)	i	nt	nt	nt	i	i
Cc1cc(C)c(C#N)c(SCC(=O)N2CCCCC2)n1	32µM	14µM	i	i	i	?
CCC(CC)c1nnc(NC(=O)CCc2ccc(OC)cc2)s1	44.7µM	?	?	i[2.29 µM]	i	i
Cc1cc(/C=C2/NC(=O)NC2=O)c(C)n1-c1ccc(N2CCOCC2)cc1	i	44.7µM	?	i	?	?
Cc1ccc(-n2nc(C)c3c(C)cc(=O)n(CC(=O)Nc4cccc(C)c4C)c32)cc1	nt	i	i	nt	i	i
Cc1c(P(=S)(c2ccccc2)c2ccccc2)c2ccccc2n1CCCc1ccccc1	nt	nt	nt	nt	nt	i
O=C(O)c1cccc(-n2cccc2/C=C2/SC(=O)N(CC(=O)N3CCCC3)C2=O)c1	i	45µM	50µM	nt	?	40µM
COc1ccc(-c2cc3nc4ccccc4n3c(N)c2C#N)cc1	i	i	i	i	i	i[11.4 µM]
O=C(NC(=S)Nc1cccc([N+](=O)[O-])c1)c1ccco1	?	i	i	i	i	i
Nc1nc(-c2ccc3c(c2)OCCO3)cs1	i	?	nt	i	i	i
O=[N+]([O-])c1cccc(C(=S)N2CCN(c3ccccc3)CC2)c1	32µM	8.9µM	?	i	?	i
